Several values for one entry are separate records, joined by “and”; a condition that tells them apart may be missing. Equal values may be shown once. About 83,000 compounds went through this panel and 20% of them were active in at least one assay; those are over-represented in the sample as a whole.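 For each line, cells grew in 96-well plates with the test compound present at a single concentration for 48 hours.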 Activity calls are given as the source filed them.

The record followed here is PubChem BioAssay (NCI).

In the test the test system is HL-60(TB) leukemia. Description: NCI-60 one-dose screen, 48 h (100 = growth as untreated, 0 = no growth, -100 = all killed). The following applies: 10 µM unless noted. How it is done: Growth inhibition of the HL-60(TB) human tumor cell line is measured as a screen for anti-cancer activity. Cells are grown in 96 well plates and exposed to the test compound for 48 hours. Compounds are tested at a single concentration, which is 10^-5 M for most compounds. The reported endpoint is percent growth (GI% or GIPRCNT), where numbers from 0 - 100% represent growth inhibition, and numbers from -100% - 0 represent cell death. For example, a value of 40 represents 60% growth inhibition. A value of 0 means no net growth occurred over the course of the experiment. A value of -40 indicates 40% of cells at the beginning of the experiment died by the end of the experiment. A value of -100 means all cells are dead at the end of the experiment.
NCI-60 Human Tumor Cell Lines Screen was performed using the standard one-dose NCI protocol, which is described in more detail at https://dtp.cancer.gov/discovery_development/nci-60/default.htm.
Compounds with GIPRCNT values below 10 were considered active. Activity score was based on GIPRCNT using the following formula: […]
Score is 0 for GIPRCNT values of 100 or above, 50 for GIPRCNT values of 0, and 100 for GIPRCNT values of -100.
As to `NCCCOc1cc2ccccc2cc1C(=O)NCCCOc1cc2ccccc2cc1C(=O)Nc1ccc(Cl)cc1O`, the growth was -62% (active).

For `CC1SC(=S)N(c2ccc(Cl)cc2)C1=O` (stereo not given), the growth is 82.7% (inactive) and 98.2% (inactive).

With `NCc1c(O)ccc2ccccc12`, the growth was 102% (inactive).

As for `COc1ccc(-c2nc(Nc3ccc(F)cc3)nc(Nc3ccc4c(c3)nc(C)n4Cc3ccccc3)n2)cc1`, the growth was -11.4% (active).

Consider `CC(=O)N1CC(=O)NC1=S`, for which the growth was 103% (inactive).

Turning to `N=C(N)c1ccc(-c2ccc(-c3ccc(F)cc3)o2)o1`, the growth is -44.2% (active).

On to `COc1cc(NC(C)CCCNC(C)C)c2ncccc2c1OC` (stereo not given), for which the growth is 10.6% (inactive).

On to `O=C(CSc1nc2ccc([N+](=O)[O-])cc2[nH]1)Nc1cccc(C(F)(F)F)c1`, for which the growth is 0.11% (active).

As to `O=C1C(SCCO)=C(SCCO)C(=O)N1c1ccc(-c2ccccc2)cc1`, the growth was -44.2% (active).

Consider `ClC1(Cl)C2CCCCCCC21` (stereo not given), for which the growth is 106% (inactive).

For the compound `COC(=O)[C@H]1CCCN1C(=O)C1CCCN1C(=O)[C@@H](Cc1ccccc1)NC(=S)Nc1cc(C(F)(F)F)cc(C(F)(F)F)c1` (stereo not given in full), the growth is 112% (inactive) and 58.9% (inactive).

On to `C=CC[N+]1(CCO)CCN=C1CCCCCCCCCCCCC` (stereo not given), for which the growth is -31.8% (active).

Turning to `NS(=O)(=O)c1ccc(CCN2C(=O)C=CC2=O)cc1`, the growth is 99.6% (inactive).

With `O=C(Nc1cccc(C(F)(F)F)c1)Nc1cccc(C(F)(F)F)c1`, the growth is -27.8% (active).

Turning to `Oc1ccc(O)c(-[n+]2ccccc2)c1`, the growth was 101% (inactive).

Take `Cc1cc(OI)c(C(C)C)cc1-c1cc(C(C)C)c(OI)cc1C`: the growth was 106% (inactive).

As for `CCn1cnc(C[C@H](NC(=O)[C@H](CCCCNC(=O)Nc2cc(C(F)(F)F)cc(C(F)(F)F)c2)NC(=O)Nc2cc(C(F)(F)F)cc(C(F)(F)F)c2)C(=O)OC)c1`, the growth was -48.7% [100 µM] (active).

On to `CN(C)CCCn1c2c(c3cc(-c4cccc(S(N)(=O)=O)c4)ccc3c1=O)C(=O)c1ccccc1-2`, for which the growth was 93.2% (inactive).

Regarding `CC1=CC2(C)/C=C(C)/C=C\CC(O)/C=C3/C=CC(=C4C(=O)OC2(CC1C)C4=O)OC3` (stereo not given), the growth is -54.9% (active).

For `CC(=O)c1nc(Nc2ccc(C)cc2)sc1C`, the growth was 101% (inactive).

For `Cc1ccccc1COc1ccc(-c2onc(C)c2-c2ccc(Cl)cc2)cc1`, the growth is 17.7% (inactive).

For the compound `C/C(=C(/c1ccc(Cl)cc1)c1ccc(OCCN2CCCC2)cc1)c1ccc(Cl)cc1`, the growth was 69.5% (inactive).

Regarding `O=C1Nc2ccccc2/C1=C/c1cccn1CCCCn1c2ccccc2c(=O)c2ccccc21`, the growth is 60.2% (inactive).

In the case of `CC(=O)Oc1c(C)c(C)c2c(c1C)CCC(C)(CC(=O)OCCCCCCCCCCC[P+](c1ccccc1)(c1ccccc1)c1ccccc1)O2` (stereo not given), the growth was -34.8% (active).

As for `O=C1OC2(c3ccccc31)c1ccc(O)c(O)c1Oc1c2ccc(O)c1O`, the growth was 98.6% (inactive) and 117% (inactive).

As for `CC(C)OCc1cc(CN2CCN(c3cccc(Cl)c3)CC2)c(O)c2ncccc12`, the growth was -46% (active).

With `C=CCn1c(SCC(=O)Nc2ccc(C(=O)/C=C/c3ccc(Cl)cc3)cc2)nnc1-c1cc(-c2ccc(S(N)(=O)=O)cc2)nc2ccccc12`, the growth was 75.7% (inactive).

Turning to `COc1cc(-c2n/c(=C\c3c(O)[nH]c4ccccc34)cc3c2=Nc2ccccc2-3)cc(OC)c1OC`, the growth was -15.3% (active).

Regarding `CC(=O)/C(=C/c1ccc(-c2ccccc2)cc1)C(=O)c1ccccc1`, the growth was 56.3% (inactive).

`CN(C)c1ccc(/C=N/NC(=O)COc2cc(=O)n(C)c3ccccc23)cc1`: the growth is 98.5% (inactive).

As for `Cn1cnc([N+](=O)[O-])c1S(=O)(=O)Oc1cccc2ccccc12`, the growth is 4.37% (active).

With `CCN(C(=O)N1CCN(c2cc3c(cc2F)c(=O)c(C(=O)O)cn3C2CC2)CC1)c1nc(-c2ccc(Cl)cc2)cs1`, the growth was -27.1% (active).

In the case of `Nc1nc(N)nc(NCc2ccccc2)n1`, the growth was 98.6% (inactive).

Regarding `CCn1c2ccccc2c2cc(NC(=O)Nc3ccc([N+](=O)[O-])cc3C)ccc21`, the growth was 18.7% (inactive).

For `O=C(Nc1ccc(-c2nc(-c3cccc(OCCN4CCOCC4)c3)c(-c3ccnc(Br)c3)[nH]2)cc1)c1ccccc1`, the growth is -41.2% (active).

`C=C(C)[C@@H]1CC[C@]2(CO)CC[C@]3(C)[C@H](CC[C@@H]4[C@@]5(C)CC[C@H](NCO)C(C)(C)[C@@H]5CC[C@]43C)[C@@H]12`: the growth was -52% (active).

As to `C=C1C(=O)O[C@H]2[C@H]1CC/C(COC(=O)/C=C\C(=O)NCc1ccc(Cn3c(=O)sn(-c4ccc(Cl)cc4)c3=O)cc1)=C\CC[C@@]1(C)O[C@@H]21`, the growth was -52.5% (active).

For `CCN1CCN(c2nc(NCCNc3ccnc4cc(Cl)ccc34)c3ccccc3n2)CC1`, the growth was -67.1% (active).

In the case of `Cc1[nH]c2ncnc(Oc3ccc(NC(=O)Nc4ccc(Cl)c(C(F)(F)F)c4)cc3)c2c1C`, the growth is 65.6% (inactive).

For the compound `CC1CCCC(=O)O1` (stereo not given), the growth was 102% (inactive) and 119% (inactive).
